# Only some compounds are listed: those with a hit (about 3.6% of all), similar ones and a draw of the others.
# HTT-AS promoter – activators of huntingtin-antisense promoter activity. HEK293 HTT-AS promoter firefly luciferase reporter, 24 h; response scale: percent change from vehicle, -100% = no light. Potency, µM (highest dose often 57.5 µM), for inactives: at the highest dose activity change, positive = activation, hits mostly activators. 0.24% of 48,000 active. AID 1508624; further: nearly all actives have a fitted effect of over 55% in size
#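 Quantitative HTS used concentration series of up to 57.5 uM final on HEK293 luciferase reporter cells, 24 h at 37 degrees C. Readout was Dual-Glo firefly luminescence.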
# HTT promoter inh – HTT promoter inhibition. HEK293 HTT promoter firefly luciferase reporter, 24 h. Potency, µM (titrated, usually from 57.5 µM), without a hit: at the top dose activity change, negative = inhibition, actives largely listed as inhibitors. 0.93% of 48,000 active. AID 1508623; further: nearly all actives have a fitted effect of over 50% in size
#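 Firefly luciferase signal from promoter-reporter HEK293 cells was scaled between vehicle (0%) and zero RLU (-100%). Compounds were tested at final concentrations of up to 57.5 uM over 24 h at 37 degrees C. PTC124 at 50 uM final served as control inhibitor.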
# PMP22 txn – modulates PMP22 transcription in S16 Schwann cells | S16 Pmp22-F2sN Schwann cells, FLuc/NLuc coincidence luminescence, 24 h | Potency, µM (titrated, usually from 57.5 µM), for inactives: top-dose activity change, negative = inhibition, most hits filed as inhibitors | 2% of 43,000 active; active means clear falling dose curves in both reporters; inconclusive means both reporters move, but less clearly or upward; inactive means either reporter flat; the % is the NLuc reporter signal; further: on the % scale 0 is the no-effect control and ±100 the full control effect
#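 Schwann cells carrying the coincidence reporter were exposed to library compounds for 24 h at 37C, then lysed and read for FLuc and, after quenching, NLuc luminescence on a CCD imager.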
# pS6 MEF inh – reduces mTORC1 signaling in Tsc2 and p53 null MEF cells; 0.78% of 44,000 active; Potency, µM (highest dose often 38.3 µM), inactives show at the highest dose activity change, negative = inhibition, actives largely listed as inhibitors; Tsc2-/- p53-/- MEF, phospho-rpS6 immunofluorescence/PI, 24 h; AID 493208;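 further: plate controls were DMSO for no effect and rapamycin for full effect; nearly all actives have a fitted effect of over 50% in size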
#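 Readout is phospho-S6 Alexa 488 signal normalized to PI per well, reported as % active cells with thresholds set from rapamycin (7.5 nM) and DMSO controls. Cells: Tsc2-/-, p53-/- MEFs, 24 hrs compound at 37 C; PI cell number serves as viability.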
# S16 viability – S16 Schwann cell cytotoxicity; S16 Pmp22-F2sN Schwann cells (luciferase reporters placed in the Pmp22 gene) viability, CellTiter-Glo, 24 h; Potency, µM (highest dose often 57.5 µM), for the others: top-dose activity change, negative = cytotoxicity, most hits filed as cytotoxic; 0.48% of 43,000 active; AID 1508642; further: on the % scale 0 is the no-effect control and ±100 the full control effect; nearly all actives have a fitted effect of over 65% in size
#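 Rat S16 Schwann reporter line, 24 h treatment with library compounds delivered at 23 nL per well. Cell viability by CellTiter-Glo luminescence.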
# Active calls of the source: *; ? = inconclusive; . = no result shown; [ ] = remark or other dose. Unless noted, the call rests on the fitted dose curve; in most records, active means well fitted curve in the direction sought with a large enough effect; inconclusive means small, poorly fitted or top-dose-only effect, or another doubt; inactive means no such curve, though single readings can be large; an effect the other way counts as inactive or inconclusive. Potency means the concentration at half of the fitted maximal effect.
SMILES,HTT-AS promoter,HTT promoter inh,PMP22 txn,pS6 MEF inh,S16 viability
COc1cc2c(cc1NC(=O)C(C)Oc1ccccc1)oc1ccccc12 (stereo not drawn),4µM*,32%,35%,-18%,-16%
Cc1ccc(C)c(N2CCN(CCCNC(=O)C3COc4ccccc4C3)CC2)c1 (stereo not drawn),-29%,?,?,12µM*,?
Cc1[nH]c2ccccc2c1CCNCc1ccc(C=CC(=O)NO)cc1,?,266%,.,.,.
Fc1ccc(NCc2cccn2-c2nnc(N3CCOCC3)s2)cc1,4%,-4%,?,-1%,18%
Cc1ccc(NC(=O)CCOc2ccccc2)cc1,10µM*,48%,-12%,-5%,3%
CC(C)[C@H](O)C(=O)N[C@@H](C)C(=O)N[C@@H]1C(=O)N(C)CCc2ccccc21,-2%,-13%,.,.,.
Cc1ccc(Cc2nc3ccccc3nc2SCC(=O)N2CCCCC2C)cc1 (stereo not drawn),-44%,28µM*,?,-13%,-22%
Cc1ccc(C(=O)CC2(O)C(=O)N(Cc3ccccc3)c3ccccc32)c(C)c1 (stereo not drawn),-25%,?,-27%,18µM*,?
COc1cc(F)c(F)c(Nc2ccc(I)cc2F)c1NS(=O)(=O)C1(C[C@H](O)CO)CC1,-12%,-9%,.,.,.
O=c1c(-c2ccc(O)cc2)coc2cc(OC3O[C@H](CO)[C@H](O)[C@H](O)[C@H]3O)cc(O)c12 (stereo partly drawn),4%,11%,.,.,.
Cc1cccc(NC(=O)c2c(NC(=O)C(F)(F)F)sc3c2CCCCC3)c1,-92%,2µM*,10µM*,-13%,?
Cc1ccc(C(=O)CC2(O)C(=O)N(Cc3ccccc3)c3ccc(Br)cc32)cc1 (stereo not drawn),-27%,?,?,10µM*,-26%
COc1c(C)c2c(c(O)c1CC=C(C)CCC(=O)O)C(=O)OC2,-29%,-23%,.,.,.
COc1cccc(-n2c(=O)c3sc4ccccc4c3n(CC(=O)Nc3cccc(Cl)c3)c2=O)c1,-17%,-21%,1%,-1%,22%
c1cc(OCCN2CCCCC2)cc(-c2n[nH]c3ccc(-c4ncn[nH]4)cc23)c1,-21%,-25%,.,.,.
CCc1ccc(OCC(=O)Nc2ncn[nH]2)c(Br)c1,25µM*,54%,-13%,-4%,-3%
Cc1cccc(N2CCN(CCNC(=O)Nc3ccc(Cl)cc3)CC2)c1C,-55%,?,?,18µM*,?
CCOC(=O)c1c(NC(=O)COc2ccc(OC)cc2)sc(C(=O)N(CC)CC)c1C,-58%,11µM*,?,-1%,?
COc1ccccc1Nc1nn2c(=O)c3ccc(C(=O)NC4CCC(C)CC4)cc3nc2s1 (stereo not drawn),-5%,-4%,?,0%,14%
COc1ccc(OC)c(C2c3c(-c4ccc(Br)cc4)n[nH]c3C(=O)N2c2ccc(Cl)cc2)c1 (stereo not drawn),-40%,-27%,?,-12%,?
Cc1cc(C)c(S(=O)(=O)NCC(c2ccco2)S(=O)(=O)c2ccccc2)c(C)c1 (stereo not drawn),-22%,-25%,-26%,-5%,-10%
Fc1ccc(Nc2nc(Nc3ccc(F)cc3)nc(N3CCOCC3)n2)cc1,-17%,?,-20%,2.1µM*,4%
O=C(Cn1c(=O)c2ccccc2n(CC(=O)Nc2ccc(Cl)cc2)c1=O)NCCc1ccccc1,-34%,?,-5%,16µM*,-21%
CCOc1ccc(CCNC(=O)c2ccc(Nc3nc4ccccc4n4nnnc34)cc2)cc1OCC,-5%,1%,?,-1%,-27%
CCN1CCC(n2cc(CNc3cc(Cl)c4ncc(C#N)c(Nc5ccc(F)c(Cl)c5)c4c3)nn2)CC1,-2%,7%,.,.,.
SMILES,HTT-AS promoter,HTT promoter inh,PMP22 txn,pS6 MEF inh,S16 viability
O=C(Nc1ccccc1C(F)(F)F)c1ccc(F)c(S(=O)(=O)N2CCc3ccccc3C2)c1,-24%,?,-5%,9%,-20%
CCOC(=O)c1c(C)n(-c2ccccc2)c2ccc(OC(=O)c3ccccc3)cc12,-71%,20µM*,?,-11%,-11%
Cc1ccc(CNC(=O)C(C)n2nc(C)c3sc4ccccc4c3c2=O)cc1 (stereo not drawn),-24%,-13%,-6%,3%,-21%
Cn1ccc2c(OCC(=O)Nc3ccc(OC(F)(F)F)cc3)cccc2c1=O,-76%,20µM*,?,-10%,?
Cc1oc2ccc(O)c(CN3CCCC(C)C3)c2c1C(=O)Nc1ccccc1 (stereo not drawn),-18%,-10%,-19%,15µM*,-3%
CN(C)c1ccc(C2Nc3ccc4ccccc4c3C3=C2C(=O)CC(C)(C)C3)cc1Br (stereo not drawn),-15%,-12%,.,.,.
CCOC(=O)Oc1ccc(CCNC(=O)[C@H](CCSC)NC(C)=O)cc1OC(=O)OCC,-2%,1%,.,.,.
Cc1ccc(S(=O)(=O)N2CCCC2C(=O)Nc2ccc(Br)cc2)cc1 (stereo not drawn),-50%,32µM*,?,0%,?
N#CC(=C(N)Sc1ccc(N)cc1)c1ccccc1C(F)(F)F,-11%,-4%,.,.,.
NC1(Cc2ccc(Cl)cc2)CCN(c2ncnc3[nH]ccc23)CC1,-36%,?,.,.,.
Cc1ccccc1CN1C(=O)C(O)(c2c[nH]c3ccccc23)c2cc(Cl)ccc21 (stereo not drawn),-26%,-15%,?,?,1%
CC(C)C[C@@H](N)[C@H](O)C(=O)N[C@H](C(=O)N[C@H](C(=O)N[C@@H](CC(=O)O)C(=O)O)C(C)C)C(C)C,-11%,-22%,.,.,.
Cc1cccc(N2CCN(C(=O)c3ccc4nc(N5CCC(C)CC5)sc4c3)CC2)c1C,-75%,2.5µM*,?,-7%,?
COc1ccc(OC)c(CNS(=O)(=O)c2ccc(-c3cc(C(F)(F)F)on3)s2)c1,-42%,?,?,-27%,-29%
CCC(=O)Nc1ccc(-c2nc3ncccc3o2)cc1C,11µM*,31%,16%,0%,-1%
O=C(CCCc1nc(-c2ccc(Cl)cc2)no1)NCc1ccco1,-42%,?,-15%,0%,5%
CCCn1c(=O)c2[nH]c(C34CC5CC3C[C@@H](C5)C4)nc2n(CCC)c1=O,-3%,4%,.,.,.

# High-throughput results as filed in PubChem.
